Assay results from paper PMC10812921, “Transcriptional Coactivator BOB1 (OBF1, OCA-B) Modulates the Specificity of DNA Recognition by the POU-Domain Factors OCT1 and OCT2 in a Monomeric Configuration”.

Target: T1, POU2 (OCT2 POU domain) (human, UniProt P09086 175-386)
T1 sequence: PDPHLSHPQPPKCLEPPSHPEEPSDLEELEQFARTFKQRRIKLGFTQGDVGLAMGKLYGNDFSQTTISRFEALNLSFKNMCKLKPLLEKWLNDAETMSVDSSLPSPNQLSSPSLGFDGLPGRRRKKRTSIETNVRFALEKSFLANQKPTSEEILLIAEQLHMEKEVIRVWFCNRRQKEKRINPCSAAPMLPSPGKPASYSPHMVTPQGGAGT
Assay: EMSA-SELEX-seq; no BOB1; 20 mM Tris-HCl pH 7.6, 140 mM NaCl, 10% glycerol, 0.5 mM EDTA, 0.05% Triton X-100, 0.1 mg/mL BSA, 0.1 mg/mL poly(dI-dC), 5 mM DTT, room temperature, 20 min; high values mean tight binding
Settings: protein: recombinant; dsDNA, one strand shown
Procedure, shortened: (§1)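 Tagged POU-domain proteins were produced in E. coli BL21, purified under denaturing conditions and renatured before use. They were mixed at 30 ng with 300 ng of a PCR-amplified double-stranded random 35-nt library, with or without 28 ng coactivator protein, in 20 μL Tris–HCl pH 7.6 binding buffer, incubating 20 min at RT. Complexes cut from native 6% PAGE were eluted and PCR-amplified over four rounds, then sequenced by Illumina, with binding preference taken as the percentage of sequenced 8-mers matching a motif pattern.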

Sequence | binding signal
ACCTTAAA | 0.023 % of ANNNNAAN 8-mers
ATATAAAG | 0.088 % of ANNNNAAN 8-mers
ATGTTAAC | 0.0938 % of ANNNNAAN 8-mers
AGCTTAAG | 0.0391 % of ANNNNAAN 8-mers
AGGAAAAA | 0.0909 % of ANNNNAAN 8-mers
ATAGAAAC | 0.0455 % of ANNNNAAN 8-mers
AGGCTAAT | 0.197 % of ANNNNAAN 8-mers
AAGCCAAG | 0.0184 % of ANNNNAAN 8-mers
ATAGTAAG | 0.0806 % of ANNNNAAN 8-mers
ATTACAAT | 0.26 % of ANNNNAAN 8-mers
AAGCAAAG | 0.0501 % of ANNNNAAN 8-mers
ATCACAAA | 0.0374 % of ANNNNAAN 8-mers
AATATAAG | 0.123 % of ANNNNAAN 8-mers
ATCACAAC | 0.0242 % of ANNNNAAN 8-mers
AGGCTAAA | 0.0414 % of ANNNNAAN 8-mers
AGGCAAAG | 0.0783 % of ANNNNAAN 8-mers
ATTTTAAC | 0.0921 % of ANNNNAAN 8-mers
ACTTAAAA | 0.0524 % of ANNNNAAN 8-mers
ATTCCAAC | 0.0432 % of ANNNNAAN 8-mers
AACTGAAC | 0.019 % of ANNNNAAN 8-mers

Sequence | binding signal
ACTTGAAC | 0.0207 % of ANNNNAAN 8-mers
AACTGAAA | 0.0386 % of ANNNNAAN 8-mers
ATGGAAAT | 0.723 % of ANNNNAAN 8-mers
ACAATAAA | 0.0495 % of ANNNNAAN 8-mers
AGAGCAAC | 0.0115 % of ANNNNAAN 8-mers
ATCTCAAA | 0.0443 % of ANNNNAAN 8-mers
AAGCAAAA | 0.0898 % of ANNNNAAN 8-mers
ACTCTAAA | 0.0299 % of ANNNNAAN 8-mers
ACAGCAAA | 0.0213 % of ANNNNAAN 8-mers
AGTCCAAG | 0.0253 % of ANNNNAAN 8-mers
AGCCAAAA | 0.038 % of ANNNNAAN 8-mers
ACTCTAAC | 0.015 % of ANNNNAAN 8-mers
AACGGAAC | 0.0201 % of ANNNNAAN 8-mers
AGGTTAAA | 0.0731 % of ANNNNAAN 8-mers
ATTCAAAA | 0.277 % of ANNNNAAN 8-mers
AATCTAAT | 0.143 % of ANNNNAAN 8-mers
AAACCAAC | 0.0104 % of ANNNNAAN 8-mers
AATGTAAG | 0.106 % of ANNNNAAN 8-mers
ATCAAAAC | 0.0443 % of ANNNNAAN 8-mers

Target: POU1 (OCT1 POU domain);BOB1 (OBF1, OCA-B) (human;human, UniProt P14859;Q16633 260-458;1-256, |)
Assay: EMSA-SELEX-seq; with BOB1 (ternary complex band); 20 mM Tris-HCl pH 7.6, 140 mM NaCl, 10% glycerol, 0.5 mM EDTA, 0.05% Triton X-100, 0.1 mg/mL BSA, 0.1 mg/mL poly(dI-dC), 5 mM DTT, room temperature, 20 min; high values mean tight binding
Settings: protein: recombinant;recombinant; copies: 1;1; dsDNA, one strand shown
Procedure, shortened: as §1

Sequence | binding signal
ACCTTAAA | 0.0375 % of ANNNNAAN 8-mers
ATATAAAG | 0.0597 % of ANNNNAAN 8-mers
ATGTTAAC | 0.0578 % of ANNNNAAN 8-mers
AGCTTAAG | 0.0379 % of ANNNNAAN 8-mers
AGGAAAAA | 0.18 % of ANNNNAAN 8-mers
ATAGAAAC | 0.0339 % of ANNNNAAN 8-mers
AGGCTAAT | 0.0675 % of ANNNNAAN 8-mers
AAGCCAAG | 0.0168 % of ANNNNAAN 8-mers
ATAGTAAG | 0.0656 % of ANNNNAAN 8-mers
ATTACAAT | 0.0847 % of ANNNNAAN 8-mers
AAGCAAAG | 0.125 % of ANNNNAAN 8-mers
ATCACAAA | 0.0539 % of ANNNNAAN 8-mers
AATATAAG | 0.0886 % of ANNNNAAN 8-mers
ATCACAAC | 0.0222 % of ANNNNAAN 8-mers
AGGCTAAA | 0.0363 % of ANNNNAAN 8-mers
AGGCAAAG | 0.258 % of ANNNNAAN 8-mers
ATTTTAAC | 0.0652 % of ANNNNAAN 8-mers
ACTTAAAA | 0.0464 % of ANNNNAAN 8-mers
ATTCCAAC | 0.0269 % of ANNNNAAN 8-mers
AACTGAAC | 0.0168 % of ANNNNAAN 8-mers

Sequence | binding signal
ACTTGAAC | 0.018 % of ANNNNAAN 8-mers
AACTGAAA | 0.0382 % of ANNNNAAN 8-mers
ATGGAAAT | 0.958 % of ANNNNAAN 8-mers
ACAATAAA | 0.0453 % of ANNNNAAN 8-mers
AGAGCAAC | 0.0137 % of ANNNNAAN 8-mers
ATCTCAAA | 0.0574 % of ANNNNAAN 8-mers
AAGCAAAA | 0.204 % of ANNNNAAN 8-mers
ACTCTAAA | 0.0285 % of ANNNNAAN 8-mers
ACAGCAAA | 0.0359 % of ANNNNAAN 8-mers
AGTCCAAG | 0.0261 % of ANNNNAAN 8-mers
AGCCAAAA | 0.0499 % of ANNNNAAN 8-mers
ACTCTAAC | 0.0187 % of ANNNNAAN 8-mers
AACGGAAC | 0.025 % of ANNNNAAN 8-mers
AGGTTAAA | 0.0578 % of ANNNNAAN 8-mers
ATTCAAAA | 0.427 % of ANNNNAAN 8-mers
AATCTAAT | 0.0972 % of ANNNNAAN 8-mers
AAACCAAC | 0.0199 % of ANNNNAAN 8-mers
AATGTAAG | 0.089 % of ANNNNAAN 8-mers
ATCAAAAC | 0.0539 % of ANNNNAAN 8-mers

Target: T2, POU2 (OCT2 POU domain);BOB1 (OBF1, OCA-B) (human;human, UniProt P09086;Q16633 175-386;1-256, |)
T2 sequence 1: T1 sequence
T2 sequence 2: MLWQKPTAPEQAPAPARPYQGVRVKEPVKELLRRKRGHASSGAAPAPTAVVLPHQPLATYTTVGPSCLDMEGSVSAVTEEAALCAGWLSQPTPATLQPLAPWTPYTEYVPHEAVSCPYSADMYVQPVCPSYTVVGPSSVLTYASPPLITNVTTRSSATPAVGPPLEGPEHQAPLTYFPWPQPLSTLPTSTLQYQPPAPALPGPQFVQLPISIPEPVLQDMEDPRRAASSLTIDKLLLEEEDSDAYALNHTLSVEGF
Assay: as above
Settings: protein: recombinant;recombinant; copies: 1;1; dsDNA, one strand shown
Procedure, shortened: as §1

Sequence | binding signal
ACCTTAAA | 0.0173 % of ANNNNAAN 8-mers
ATATAAAG | 0.0603 % of ANNNNAAN 8-mers
ATGTTAAC | 0.0586 % of ANNNNAAN 8-mers
AGCTTAAG | 0.0355 % of ANNNNAAN 8-mers
AGGAAAAA | 0.102 % of ANNNNAAN 8-mers
ATAGAAAC | 0.0355 % of ANNNNAAN 8-mers
AGGCTAAT | 0.0908 % of ANNNNAAN 8-mers
AAGCCAAG | 0.019 % of ANNNNAAN 8-mers
ATAGTAAG | 0.0619 % of ANNNNAAN 8-mers
ATTACAAT | 0.0966 % of ANNNNAAN 8-mers
AAGCAAAG | 0.0537 % of ANNNNAAN 8-mers
ATCACAAA | 0.0438 % of ANNNNAAN 8-mers
AATATAAG | 0.0966 % of ANNNNAAN 8-mers
ATCACAAC | 0.0165 % of ANNNNAAN 8-mers
AGGCTAAA | 0.0454 % of ANNNNAAN 8-mers
AGGCAAAG | 0.13 % of ANNNNAAN 8-mers
ATTTTAAC | 0.0652 % of ANNNNAAN 8-mers
ACTTAAAA | 0.052 % of ANNNNAAN 8-mers
ATTCCAAC | 0.0223 % of ANNNNAAN 8-mers
AACTGAAC | 0.0182 % of ANNNNAAN 8-mers

Sequence | binding signal
ACTTGAAC | 0.0314 % of ANNNNAAN 8-mers
AACTGAAA | 0.038 % of ANNNNAAN 8-mers
ATGGAAAT | 0.982 % of ANNNNAAN 8-mers
ACAATAAA | 0.0396 % of ANNNNAAN 8-mers
AGAGCAAC | 0.0206 % of ANNNNAAN 8-mers
ATCTCAAA | 0.038 % of ANNNNAAN 8-mers
AAGCAAAA | 0.106 % of ANNNNAAN 8-mers
ACTCTAAA | 0.0248 % of ANNNNAAN 8-mers
ACAGCAAA | 0.0347 % of ANNNNAAN 8-mers
AGTCCAAG | 0.0215 % of ANNNNAAN 8-mers
AGCCAAAA | 0.0305 % of ANNNNAAN 8-mers
ACTCTAAC | 0.0182 % of ANNNNAAN 8-mers
AACGGAAC | 0.0206 % of ANNNNAAN 8-mers
AGGTTAAA | 0.052 % of ANNNNAAN 8-mers
ATTCAAAA | 0.278 % of ANNNNAAN 8-mers
AATCTAAT | 0.0949 % of ANNNNAAN 8-mers
AAACCAAC | 0.0215 % of ANNNNAAN 8-mers
AATGTAAG | 0.0958 % of ANNNNAAN 8-mers
ATCAAAAC | 0.0347 % of ANNNNAAN 8-mers
